The values below come from ChEMBL document CHEMBL1961873, “Compounds: GSK PKIS; Assays: Nanosyn kinase panel” (2012).

As usually defined, the inhibition is the change of the read-out against control, counted positive when it falls.

Assay [1] deals with T1, Serine/threonine-protein kinase D2 (Homo sapiens) (UniProt Q9BZL6).
T1 sequence (whole entry): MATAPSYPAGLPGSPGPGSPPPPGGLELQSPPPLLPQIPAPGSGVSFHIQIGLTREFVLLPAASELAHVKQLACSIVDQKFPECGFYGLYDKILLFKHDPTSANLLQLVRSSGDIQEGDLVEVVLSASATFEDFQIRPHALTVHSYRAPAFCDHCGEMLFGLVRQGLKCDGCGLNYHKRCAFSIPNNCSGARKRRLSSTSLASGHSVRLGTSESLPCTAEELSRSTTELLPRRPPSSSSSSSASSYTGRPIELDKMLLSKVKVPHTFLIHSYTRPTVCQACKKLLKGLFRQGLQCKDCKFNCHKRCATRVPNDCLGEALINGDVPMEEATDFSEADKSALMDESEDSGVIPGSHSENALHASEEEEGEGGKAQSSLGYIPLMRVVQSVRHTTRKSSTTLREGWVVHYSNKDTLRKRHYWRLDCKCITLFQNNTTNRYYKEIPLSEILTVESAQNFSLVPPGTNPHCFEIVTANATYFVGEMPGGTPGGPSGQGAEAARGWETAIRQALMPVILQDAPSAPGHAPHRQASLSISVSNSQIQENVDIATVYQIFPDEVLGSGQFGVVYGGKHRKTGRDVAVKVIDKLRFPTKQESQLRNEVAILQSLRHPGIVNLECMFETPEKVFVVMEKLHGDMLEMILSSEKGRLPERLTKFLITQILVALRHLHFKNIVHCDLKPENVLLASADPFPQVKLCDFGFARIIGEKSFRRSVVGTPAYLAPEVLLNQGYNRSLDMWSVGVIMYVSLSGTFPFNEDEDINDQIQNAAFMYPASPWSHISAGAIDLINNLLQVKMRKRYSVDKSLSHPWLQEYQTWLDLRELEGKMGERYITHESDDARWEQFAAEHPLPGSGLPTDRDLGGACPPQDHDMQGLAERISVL
To be noted: at 1 µM.

Assay [2] addresses T2, Serine/threonine-protein kinase D3 (Homo sapiens) (UniProt O94806).
T2 sequence (whole entry): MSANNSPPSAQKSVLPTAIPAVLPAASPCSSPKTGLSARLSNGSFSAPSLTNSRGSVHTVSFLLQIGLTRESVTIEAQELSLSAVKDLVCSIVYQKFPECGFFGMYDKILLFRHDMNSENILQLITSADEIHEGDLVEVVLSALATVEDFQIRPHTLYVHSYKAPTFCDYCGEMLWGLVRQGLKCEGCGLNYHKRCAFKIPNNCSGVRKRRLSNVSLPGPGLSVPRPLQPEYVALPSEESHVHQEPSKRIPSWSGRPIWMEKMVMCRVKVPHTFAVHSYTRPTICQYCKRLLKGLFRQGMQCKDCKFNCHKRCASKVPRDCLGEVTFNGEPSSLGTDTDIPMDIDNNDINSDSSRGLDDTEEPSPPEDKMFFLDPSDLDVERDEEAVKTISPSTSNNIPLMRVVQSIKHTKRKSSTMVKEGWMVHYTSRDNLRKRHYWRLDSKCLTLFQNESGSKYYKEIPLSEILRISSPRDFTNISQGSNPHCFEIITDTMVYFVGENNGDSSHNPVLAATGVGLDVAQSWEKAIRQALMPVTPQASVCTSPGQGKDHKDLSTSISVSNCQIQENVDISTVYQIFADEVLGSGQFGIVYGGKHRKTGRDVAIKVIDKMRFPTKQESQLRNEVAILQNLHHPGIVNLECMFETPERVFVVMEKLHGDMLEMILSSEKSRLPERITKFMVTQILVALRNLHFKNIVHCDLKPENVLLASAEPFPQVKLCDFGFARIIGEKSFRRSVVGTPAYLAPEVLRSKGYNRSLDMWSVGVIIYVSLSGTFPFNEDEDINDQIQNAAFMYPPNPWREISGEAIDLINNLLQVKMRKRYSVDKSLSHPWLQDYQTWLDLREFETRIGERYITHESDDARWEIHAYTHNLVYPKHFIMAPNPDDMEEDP
To be noted: at 0.1 µM.

Assay [3] has as its target T2, Serine/threonine-protein kinase D3 (Homo sapiens). To be noted: at 1 µM.
Assay [4] has as its target T3, cGMP-dependent protein kinase 1 (Homo sapiens) (UniProt Q13976).
T3 sequence (whole entry): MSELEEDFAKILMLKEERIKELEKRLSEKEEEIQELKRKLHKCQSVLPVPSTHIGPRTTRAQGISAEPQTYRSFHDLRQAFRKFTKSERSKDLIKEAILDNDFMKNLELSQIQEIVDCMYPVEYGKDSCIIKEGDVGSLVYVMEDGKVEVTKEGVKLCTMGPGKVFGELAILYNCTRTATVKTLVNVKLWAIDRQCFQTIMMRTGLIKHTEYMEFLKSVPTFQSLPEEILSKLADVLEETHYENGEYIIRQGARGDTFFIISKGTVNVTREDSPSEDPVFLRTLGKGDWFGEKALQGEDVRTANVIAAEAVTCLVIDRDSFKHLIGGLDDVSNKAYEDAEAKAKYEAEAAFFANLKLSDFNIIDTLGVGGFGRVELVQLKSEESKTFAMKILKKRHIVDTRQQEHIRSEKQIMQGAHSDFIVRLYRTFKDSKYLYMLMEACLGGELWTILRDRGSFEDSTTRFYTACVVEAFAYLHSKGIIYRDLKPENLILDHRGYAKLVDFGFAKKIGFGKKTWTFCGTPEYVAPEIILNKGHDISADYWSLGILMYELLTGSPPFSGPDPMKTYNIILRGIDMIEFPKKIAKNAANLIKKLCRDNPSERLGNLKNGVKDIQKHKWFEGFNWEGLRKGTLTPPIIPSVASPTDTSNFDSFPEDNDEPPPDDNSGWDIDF
To be noted: at 0.1 µM.

For assay [5], the target named is T3, cGMP-dependent protein kinase 1 (Homo sapiens). To be noted: at 1 µM.
Assay [6] addresses T4, cGMP-dependent protein kinase 2 (Homo sapiens) (UniProt Q13237).
T4 sequence (whole entry): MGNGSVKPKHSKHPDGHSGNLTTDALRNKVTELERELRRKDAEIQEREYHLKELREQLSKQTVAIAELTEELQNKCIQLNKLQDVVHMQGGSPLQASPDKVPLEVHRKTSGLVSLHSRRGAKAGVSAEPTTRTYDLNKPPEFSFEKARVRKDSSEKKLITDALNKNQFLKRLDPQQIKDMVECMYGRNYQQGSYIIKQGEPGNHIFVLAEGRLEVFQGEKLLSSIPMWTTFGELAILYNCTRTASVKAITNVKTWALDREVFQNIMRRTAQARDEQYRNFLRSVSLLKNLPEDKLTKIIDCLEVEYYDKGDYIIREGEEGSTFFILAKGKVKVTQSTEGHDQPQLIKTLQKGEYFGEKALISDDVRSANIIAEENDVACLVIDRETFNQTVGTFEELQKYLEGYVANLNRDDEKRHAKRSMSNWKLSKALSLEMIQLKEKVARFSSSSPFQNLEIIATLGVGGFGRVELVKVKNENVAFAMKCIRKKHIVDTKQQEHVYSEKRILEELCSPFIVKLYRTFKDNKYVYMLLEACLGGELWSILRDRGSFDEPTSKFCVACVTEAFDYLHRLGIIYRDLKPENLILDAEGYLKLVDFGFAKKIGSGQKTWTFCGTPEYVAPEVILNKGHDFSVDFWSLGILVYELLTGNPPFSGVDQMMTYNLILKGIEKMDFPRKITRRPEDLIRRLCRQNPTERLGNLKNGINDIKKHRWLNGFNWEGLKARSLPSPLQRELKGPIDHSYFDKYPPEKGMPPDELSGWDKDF
To be noted: at 0.1 µM.

The target in assay [7] is T4, cGMP-dependent protein kinase 2 (Homo sapiens). To be noted: at 1 µM.
Assay [8] concerns the target T5, cAMP-dependent protein kinase catalytic subunit PRKX (Homo sapiens) (UniProt P51817).
T5 sequence (whole entry): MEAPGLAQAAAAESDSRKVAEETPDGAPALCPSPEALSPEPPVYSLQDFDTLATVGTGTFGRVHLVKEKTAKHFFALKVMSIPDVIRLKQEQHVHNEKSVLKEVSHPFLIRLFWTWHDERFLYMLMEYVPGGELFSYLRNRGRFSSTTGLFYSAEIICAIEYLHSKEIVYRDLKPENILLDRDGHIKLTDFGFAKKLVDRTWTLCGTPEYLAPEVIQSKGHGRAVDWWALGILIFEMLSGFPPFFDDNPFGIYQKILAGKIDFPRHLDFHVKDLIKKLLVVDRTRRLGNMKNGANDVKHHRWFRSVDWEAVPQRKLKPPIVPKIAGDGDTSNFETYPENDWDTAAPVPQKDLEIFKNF
To be noted: at 0.1 µM.

Assay [9] deals with T5, cAMP-dependent protein kinase catalytic subunit PRKX (Homo sapiens). To be noted: at 1 µM.
Assay [10] addresses Rho-associated protein kinase 1 (Homo sapiens) (UniProt Q13464). To be noted: at 0.1 µM.
Assay [11] has the same target. To be noted: at 1 µM.
For assay [12], the target named is Rho-associated protein kinase 2 (Homo sapiens) (UniProt O75116). To be noted: at 0.1 µM.
For assay [13] the target is unchanged. To be noted: at 1 µM.
Assay [14] deals with Ribosomal protein S6 kinase alpha-1 (Homo sapiens) (UniProt Q15418). To be noted: at 0.1 µM.
Assay [15] has the same target. To be noted: at 1 µM.
For assay [16], the target named is Ribosomal protein S6 kinase alpha-3 (Homo sapiens) (UniProt P51812). To be noted: at 0.1 µM.
Assay [17] has the same target. To be noted: at 1 µM.
Assay [18] has as its target Ribosomal protein S6 kinase alpha-2 (Homo sapiens) (UniProt Q15349). To be noted: at 0.1 µM.
For assay [19] the target is unchanged. To be noted: at 1 µM.
The target in assay [20] is Ribosomal protein S6 kinase alpha-6 (Homo sapiens) (UniProt Q9UK32). To be noted: at 0.1 µM.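 Note: reported value is the mean inhibition of RSK4, from the GSK PKIS kinase inhibitor screen.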
Sequence of Ribosomal protein S6 kinase alpha-6 (Homo sapiens) (Q9UK32 whole entry): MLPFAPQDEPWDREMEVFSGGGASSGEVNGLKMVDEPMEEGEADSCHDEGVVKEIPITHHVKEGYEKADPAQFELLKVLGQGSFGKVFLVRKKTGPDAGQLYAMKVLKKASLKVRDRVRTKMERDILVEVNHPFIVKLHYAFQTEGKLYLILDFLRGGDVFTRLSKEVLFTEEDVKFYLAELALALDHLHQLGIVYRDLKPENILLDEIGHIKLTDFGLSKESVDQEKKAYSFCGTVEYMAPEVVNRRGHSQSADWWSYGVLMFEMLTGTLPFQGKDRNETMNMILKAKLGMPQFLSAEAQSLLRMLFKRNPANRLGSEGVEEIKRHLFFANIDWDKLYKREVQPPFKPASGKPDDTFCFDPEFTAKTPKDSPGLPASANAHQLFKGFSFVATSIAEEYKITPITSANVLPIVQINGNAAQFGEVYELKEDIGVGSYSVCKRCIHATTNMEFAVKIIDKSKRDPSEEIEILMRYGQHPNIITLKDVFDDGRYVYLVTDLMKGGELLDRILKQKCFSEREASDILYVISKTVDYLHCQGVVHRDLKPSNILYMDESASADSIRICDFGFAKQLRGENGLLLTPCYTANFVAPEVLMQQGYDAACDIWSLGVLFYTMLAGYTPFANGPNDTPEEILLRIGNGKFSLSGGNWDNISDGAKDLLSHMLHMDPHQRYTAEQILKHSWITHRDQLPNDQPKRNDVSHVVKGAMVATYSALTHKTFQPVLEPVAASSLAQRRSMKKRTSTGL

Sequence of Rho-associated protein kinase 1 (Homo sapiens) (Q13464 2-1354 limits assumed): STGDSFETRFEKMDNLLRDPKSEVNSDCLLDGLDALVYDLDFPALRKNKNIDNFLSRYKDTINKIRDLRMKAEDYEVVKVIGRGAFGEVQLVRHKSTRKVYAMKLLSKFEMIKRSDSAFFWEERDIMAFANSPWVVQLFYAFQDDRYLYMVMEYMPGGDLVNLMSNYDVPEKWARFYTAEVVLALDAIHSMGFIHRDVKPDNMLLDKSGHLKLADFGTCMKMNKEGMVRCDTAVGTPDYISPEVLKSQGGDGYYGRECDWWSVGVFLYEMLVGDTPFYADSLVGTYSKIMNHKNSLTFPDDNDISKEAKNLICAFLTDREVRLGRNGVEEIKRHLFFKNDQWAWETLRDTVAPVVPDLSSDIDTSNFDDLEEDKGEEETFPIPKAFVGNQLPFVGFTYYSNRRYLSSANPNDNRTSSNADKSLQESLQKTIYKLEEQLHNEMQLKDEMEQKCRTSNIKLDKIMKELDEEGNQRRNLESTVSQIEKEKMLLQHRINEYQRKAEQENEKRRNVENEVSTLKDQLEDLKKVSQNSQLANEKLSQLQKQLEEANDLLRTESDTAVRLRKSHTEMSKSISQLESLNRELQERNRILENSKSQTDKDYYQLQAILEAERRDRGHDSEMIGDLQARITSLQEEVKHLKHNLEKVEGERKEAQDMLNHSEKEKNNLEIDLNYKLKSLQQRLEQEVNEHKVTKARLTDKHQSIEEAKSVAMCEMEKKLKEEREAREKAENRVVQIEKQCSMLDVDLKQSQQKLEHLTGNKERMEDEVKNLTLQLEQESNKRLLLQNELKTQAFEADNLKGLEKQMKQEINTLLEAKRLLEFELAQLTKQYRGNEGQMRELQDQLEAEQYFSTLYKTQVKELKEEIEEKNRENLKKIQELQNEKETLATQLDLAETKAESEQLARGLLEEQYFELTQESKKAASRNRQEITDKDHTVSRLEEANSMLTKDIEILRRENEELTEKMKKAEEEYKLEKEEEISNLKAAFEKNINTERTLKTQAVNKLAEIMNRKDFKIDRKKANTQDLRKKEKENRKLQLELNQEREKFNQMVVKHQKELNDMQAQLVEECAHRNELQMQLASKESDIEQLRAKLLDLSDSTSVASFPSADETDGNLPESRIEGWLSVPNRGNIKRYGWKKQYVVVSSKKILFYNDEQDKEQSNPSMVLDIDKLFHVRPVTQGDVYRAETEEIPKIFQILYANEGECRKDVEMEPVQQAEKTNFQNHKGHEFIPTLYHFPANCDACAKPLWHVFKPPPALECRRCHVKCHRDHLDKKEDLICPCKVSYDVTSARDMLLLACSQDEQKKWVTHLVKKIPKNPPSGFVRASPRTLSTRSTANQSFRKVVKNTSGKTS
Sequence of Ribosomal protein S6 kinase alpha-2 (Homo sapiens) (Q15349 whole entry): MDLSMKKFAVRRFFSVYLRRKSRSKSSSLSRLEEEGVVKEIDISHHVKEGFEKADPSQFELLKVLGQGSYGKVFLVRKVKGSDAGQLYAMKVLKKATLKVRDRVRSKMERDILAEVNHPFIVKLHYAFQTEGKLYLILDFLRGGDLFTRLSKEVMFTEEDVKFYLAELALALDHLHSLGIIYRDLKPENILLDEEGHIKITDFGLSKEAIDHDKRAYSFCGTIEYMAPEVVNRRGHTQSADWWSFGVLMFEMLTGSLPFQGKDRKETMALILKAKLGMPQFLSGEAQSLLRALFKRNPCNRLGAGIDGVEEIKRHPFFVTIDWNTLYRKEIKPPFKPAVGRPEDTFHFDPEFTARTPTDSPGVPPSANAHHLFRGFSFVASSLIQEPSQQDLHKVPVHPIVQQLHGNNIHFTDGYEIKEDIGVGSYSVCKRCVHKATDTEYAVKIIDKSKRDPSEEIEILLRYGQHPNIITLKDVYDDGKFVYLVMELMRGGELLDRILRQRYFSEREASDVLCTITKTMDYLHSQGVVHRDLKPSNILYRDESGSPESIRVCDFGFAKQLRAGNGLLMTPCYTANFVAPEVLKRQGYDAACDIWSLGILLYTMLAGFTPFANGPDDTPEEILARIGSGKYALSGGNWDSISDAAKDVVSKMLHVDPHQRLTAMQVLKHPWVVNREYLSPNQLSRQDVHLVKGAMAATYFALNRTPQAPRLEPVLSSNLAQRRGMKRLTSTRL
Sequence of Ribosomal protein S6 kinase alpha-3 (Homo sapiens) (P51812 whole entry): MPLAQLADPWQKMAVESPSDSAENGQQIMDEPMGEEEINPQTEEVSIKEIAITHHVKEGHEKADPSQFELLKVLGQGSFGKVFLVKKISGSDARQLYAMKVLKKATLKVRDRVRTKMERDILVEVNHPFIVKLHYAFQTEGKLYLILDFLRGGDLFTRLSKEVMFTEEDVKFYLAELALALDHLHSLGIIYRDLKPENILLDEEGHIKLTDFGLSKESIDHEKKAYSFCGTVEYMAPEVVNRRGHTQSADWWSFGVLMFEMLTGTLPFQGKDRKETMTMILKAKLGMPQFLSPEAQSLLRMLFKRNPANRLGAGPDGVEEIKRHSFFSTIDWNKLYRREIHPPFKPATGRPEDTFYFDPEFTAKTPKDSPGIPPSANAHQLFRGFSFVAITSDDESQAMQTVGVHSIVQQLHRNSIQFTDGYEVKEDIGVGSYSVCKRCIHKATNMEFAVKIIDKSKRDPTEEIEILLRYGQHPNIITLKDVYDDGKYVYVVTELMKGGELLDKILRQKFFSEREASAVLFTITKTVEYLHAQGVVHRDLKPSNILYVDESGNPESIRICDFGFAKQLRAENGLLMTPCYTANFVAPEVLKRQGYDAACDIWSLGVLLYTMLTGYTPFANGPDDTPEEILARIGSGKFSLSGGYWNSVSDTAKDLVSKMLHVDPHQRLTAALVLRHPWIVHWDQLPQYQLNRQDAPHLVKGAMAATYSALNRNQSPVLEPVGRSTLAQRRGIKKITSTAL
Sequence of Rho-associated protein kinase 2 (Homo sapiens) (O75116 whole entry, looked up): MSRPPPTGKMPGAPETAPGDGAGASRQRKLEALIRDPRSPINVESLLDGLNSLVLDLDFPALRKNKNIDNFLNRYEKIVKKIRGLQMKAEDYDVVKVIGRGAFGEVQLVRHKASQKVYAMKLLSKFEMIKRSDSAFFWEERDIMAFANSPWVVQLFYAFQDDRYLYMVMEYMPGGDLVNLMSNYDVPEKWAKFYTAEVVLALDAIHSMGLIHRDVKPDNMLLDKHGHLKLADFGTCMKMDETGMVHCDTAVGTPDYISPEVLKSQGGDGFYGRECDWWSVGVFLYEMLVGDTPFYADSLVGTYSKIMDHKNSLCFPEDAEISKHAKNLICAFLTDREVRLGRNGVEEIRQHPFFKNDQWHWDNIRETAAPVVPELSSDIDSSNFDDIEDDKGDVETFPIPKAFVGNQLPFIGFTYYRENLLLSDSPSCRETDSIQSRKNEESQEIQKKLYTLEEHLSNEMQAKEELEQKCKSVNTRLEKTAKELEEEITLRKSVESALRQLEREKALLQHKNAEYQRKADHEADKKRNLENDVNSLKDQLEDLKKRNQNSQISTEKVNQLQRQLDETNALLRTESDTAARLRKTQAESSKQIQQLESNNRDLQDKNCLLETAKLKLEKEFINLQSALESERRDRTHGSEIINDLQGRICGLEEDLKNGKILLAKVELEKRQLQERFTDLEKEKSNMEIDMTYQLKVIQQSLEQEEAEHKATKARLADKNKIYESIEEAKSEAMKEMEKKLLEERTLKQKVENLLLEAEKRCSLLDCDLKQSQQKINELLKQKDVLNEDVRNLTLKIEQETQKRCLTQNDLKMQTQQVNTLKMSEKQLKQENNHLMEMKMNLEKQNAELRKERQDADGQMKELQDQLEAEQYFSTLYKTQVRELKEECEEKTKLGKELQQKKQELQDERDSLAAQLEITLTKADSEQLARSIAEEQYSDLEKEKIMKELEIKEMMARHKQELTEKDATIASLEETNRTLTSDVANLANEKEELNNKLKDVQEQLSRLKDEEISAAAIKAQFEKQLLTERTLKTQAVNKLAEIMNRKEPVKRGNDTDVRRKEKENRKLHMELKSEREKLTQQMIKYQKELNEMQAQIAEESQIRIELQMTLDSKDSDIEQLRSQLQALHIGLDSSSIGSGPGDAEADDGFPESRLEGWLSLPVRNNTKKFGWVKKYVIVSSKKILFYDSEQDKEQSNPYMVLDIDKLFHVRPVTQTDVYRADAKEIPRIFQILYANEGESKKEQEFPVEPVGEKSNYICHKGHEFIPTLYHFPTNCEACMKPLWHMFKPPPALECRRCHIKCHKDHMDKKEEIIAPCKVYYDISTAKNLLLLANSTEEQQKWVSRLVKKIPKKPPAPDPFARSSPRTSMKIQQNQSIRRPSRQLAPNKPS

Consider `COC(=O)c1ccc2c(c1)C(=Cc1cc(Br)c(O)c(Br)c1)C(=O)N2`, for which the inhibition came to 3.79% in [1]; 4.47% in assay [2]; 5.87% in assay [3]; 2.45% in assay [4]; 5.8% in [5]; 1.59% in assay [6]. Also, the inhibition was determined as 6.29% in assay [7]; 1.47% in [8]; 1.86% in assay [9]; 2.01% in [10]; 1.74% in [11]; 1.52% in [12]. The inhibition came to 3.89% in assay [13]; 1.5% in assay [14]; 6.51% in assay [15]; 1.97% in [16]; 4.23% in assay [17]; 3.99% in assay [18]. The inhibition is 6.79% in assay [19] and 2.52% in [20].
For `Cc1cc(Cl)cc2c1NC(=O)C2=NNc1ccc(S(N)(=O)=O)cc1`, the inhibition in assay [1] worked out at 2.34%; in assay [2], 2.25%; in assay [3], 1.81%; in assay [4], 1.17%; in assay [5], 3.27%; in assay [6] it was 2.01%. Further, the inhibition is 2% in assay [7]; 1.43% in assay [8]; 3.22% in assay [9]; 0.02% in assay [10]; 0.46% in assay [11]; 2.77% in assay [12]. Besides, the inhibition in assay [13] is 4.97%; in assay [14], 2.28%; in assay [15], 4.19%; in [16] it was 1.6%; in [17], 3.02%; in [18], 2.57%. The inhibition in assay [19] was found to be 1.19%; in [20], 0.74%.
On to `NC(=O)c1cccc(Nc2nccc(Nc3cccc(F)c3)n2)c1`, for which the inhibition is 0.2% in assay [1]; 0.7% in [2]; 1.01% in assay [3]; 0.12% in assay [4]; -0.32% in assay [5]; 0.77% in [6]. In addition, the inhibition worked out at 0.47% in assay [7]; 1.19% in assay [8]; 0.35% in assay [9]; 0.28% in assay [10]; 0.46% in assay [11]; 0.51% in assay [12]. The inhibition is 1.52% in [13]; -1.2% in [14]; 1.35% in assay [15]; 0.35% in [16]; 1.16% in [17]; 1.27% in [18]. Moreover, the inhibition was determined as 1.94% in assay [19] and 1.27% in [20].
`FC(F)(F)c1ccc(-c2nn3ncccc3c2-c2ccnc(Nc3ccc4c(c3)OCCO4)n2)cc1`: the inhibition in [1] is 3.07%; in assay [2], -0.32%; in assay [3], -0.07%; in assay [4], 3.5%; in assay [5] it was 5.3%; in [6], 3.41%. Moreover, the inhibition was found to be 4.83% in assay [7]; 5.94% in assay [8]; 8.53% in assay [9]; 1.44% in [10]; 2.51% in assay [11]; 4.66% in [12]. Further, the inhibition in [13] is 8.18%; in assay [14], 1.49%; in assay [15] it was 3.18%; in assay [16], 2.19%; in assay [17], 5.4%; in [18], -0.87%. Also, the inhibition was 0.6% in [19] and -0.08% in [20].
